In PubChem BioAssay (NCI):
Compounds without any hit were thinned out: in the full panel of roughly 79,000, 15% have a hit. A number with no mark means an inactive call. Calls of active or inactive are those of the source. Rule as the data show it: active = growth inhibition above about 70%; inactive = the rest.

Legend:
[1] = NCI Yeast Anticancer Drug Screen. Data for the rad50 strain (AID 155);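 also: 0% = growth of vehicle-only cultures of the same strain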; conditions: S. cerevisiae rad50 strain growth inhibition; at 50.0 µM; stronger effect = higher value
Procedure, shortened: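 Compounds were tested on a yeast strain with an engineered DNA damage repair alteration; the reported value is growth inhibition normalised to vehicle treatment.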

[2] = NCI Yeast Anticancer Drug Screen. Data for the mec2-1 strain (AID 157); conditions: S. cerevisiae mec2-1 strain, at 50.0 µM, stronger effect = higher value
Procedure, shortened: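 Test agents were screened against the mec2-1 yeast strain, with defined DNA repair or cell cycle alteration. Growth was scored as inhibition against vehicle-only controls.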

[3] = NCI Yeast Anticancer Drug Screen. Data for the sgs1 mgt1 strain (AID 161);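 also: 0% = growth of cultures given vehicle only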; conditions: S. cerevisiae sgs1 mgt1 strain, at 50.0 µM, stronger effect = higher value
Procedure, shortened: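 Test agents were incubated with a DNA-repair-mutant yeast strain. Growth was then read and compared against vehicle-treated controls.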

[4] = NCI Yeast Anticancer Drug Screen. Data for the cln2 rad14 strain (AID 165);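 also: 0% = growth equal to vehicle treated cultures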; conditions: S. cerevisiae cln2 rad14 strain, at 50.0 µM, stronger effect = higher value
Procedure, shortened: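 Growth of compound-exposed yeast (cln2 rad14 genotype) measured and expressed as inhibition relative to vehicle.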

[5] = NCI Yeast Anticancer Drug Screen. Data for the bub3 strain (AID 167); conditions: S. cerevisiae bub3 mutant strain, at 50.0 µM, stronger effect = higher value
Procedure, shortened: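 Growth of a checkpoint-deficient yeast mutant is measured after compound exposure. Values represent inhibition relative to vehicle.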

[6] = NCI Yeast Anticancer Drug Screen. Data for the mlh1 rad18 strain (AID 175); conditions: S. cerevisiae mlh1 rad18 strain growth inhibition; at 50.0 µM; stronger effect = higher value
Procedure, shortened: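 In this whole-cell yeast screen, a strain with altered DNA damage repair is challenged with compound, and its growth is measured against matched vehicle-treated controls.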

Compound | growth inhibition [1] [%] | growth inhibition [2] | growth inhibition [3] | growth inhibition [4] [%] | growth inhibition [5] | growth inhibition [6]
O=C(NNC(=O)c1ccc([N+](=O)[O-])cc1)c1ccccc1 | -5.85 | 13.1% | 15.9% | -30.1 | -13.4% | -16.1%
CCOC(=O)c1ccc(CS(=O)c2ccccc2)c([N+](=O)[O-])c1 (stereo unspecified) | 14.7 | -4.75% | 20.6% | 3.55 | 58.1% | 18.2%
O=C(Cn1c(=O)oc2ccc(C(=O)c3ccc(F)cc3)cc21)c1ccccc1 | -21.4 | -24.5% | -6.25% | -27.9 | -0.2% | -26.9%
CC1(C)C=C(C(=O)O)C(C)(C)N1O | -8.95 | -25.8% | 5.65% | 6.9 | 14.3% | 2.25%
CC[N+]1(C)CCOCC1 | -13.7 | 3.35% | -8.65% | -21.9 | -5.2% | -8.15%
c1ccc2c(c1)N=C(c1cccc3ccccc13)CC(c1cccc3ccccc13)S2 (stereo unspecified) | -28 | -20.9% | -46.5% | -3.25 | -18.9% | -37%
NC(CCCO)C(=O)O (stereo unspecified) | -21.1 | -6.7% | -24.1% | 8.6 | -26.6% | -26.1%
COc1ccc(OC)c(C#N)c1C#N (tested in a mixture with another compound) | -25.1 | 5.9% | -0.15% | -41.5 | -3.35% | -6.75%
SC1(S)CCCN(Cc2ccccc2)C1 | 8.55 | 19.2% | 42.8% | 35.6 | 44% | 37.8%
COC(=O)/C=C\C1(CC(C)C)N=C(c2ccccc2)OC1=O (stereo unspecified) | 14.9 | 25.1% | 15.8% | 11.2 | 36.1% | 26.8%
O=c1ccc(=O)n(-c2ccc(Cl)cc2)[nH]1 | -8.1 | -21.8% | -12.7% | 23.4 | -6% | -9.9%
O=C1C2=Cc3ccccc3OC2(O)Oc2cc(O)ccc21 (stereo unspecified) | 10.5 | 11.2% | 0.05% | -4.1 | -2.15% | -36.6%
NC(=S)c1ccc[n+](Cc2c(Cl)cccc2Cl)c1 | 11.9 | 3.6% | -0.8% | -13.3 | -0.15% | -4.4%
N#Cc1c(-c2ccco2)c2c(n(C3OC(CO)C(O)C(O)C3O)c1=S)CCCC2 (stereo unspecified) | -12.3 | 6.9% | 15.7% | -7.75 | 5% | 14.8%
CC(=O)Nc1ccc(/C=C2\SC(=S)N(/C=C3/C(=O)N(c4ccccc4)N=C3C)C2=O)cc1 | 12.6 | -3% | 4% | 7 | -2.85% | 7%
CC(CN(C)C)N(C)C (stereo unspecified) | -14.7 | -34.5% | -41.6% | -7.75 | -4.6% | 0.15%
c1ccc(-n2nnc3c2CCCC3)cc1 | -3.2 | -1.6% | -6.1% | -23.8 | -25.6% | -1.65%
Cc1cc(C)n(-c2ccc([N+](=O)[O-])cn2)n1 | 4.55 | 12% | -1.3% | -8.2 | 9.85% | 5.25%
CC=C(c1ccccc1)c1ccccc1 | -34 | -25.2% | -13.7% | -10 | -3.3% | -15.2%
O=S(=O)(Oc1cccc2ccccc12)c1ccc(Br)cc1 | 3.15 | -13.4% | 10.2% | -9.75 | 30.7% | -10.3%
COC(=O)c1cc2ccccc2n1C | -25.7 | -45.6% | -30.9% | 16.1 | -6.95% | -8.15%

Compound | growth inhibition [1] [%] | growth inhibition [2] | growth inhibition [3] | growth inhibition [4] [%] | growth inhibition [5] | growth inhibition [6]
Cc1nn(C(=O)c2ccccc2O)c2c1C(c1ccccc1)SC(N)=N2 (stereo unspecified) | 16.6 | 17.6% | 25.2% | -5.25 | 30.9% | 9.3%
NCCCn1[nH]c(=O)c2cccnc2c1=O | -62.9 | -19% | -19% | -74 | -3.8% | -16.3%
CCOC(=O)C(C(=O)/C=C\c1ccccc1)(C(c1ccccc1)c1ccccc1)C(c1ccccc1)c1ccccc1 | -9.7 | 14.7% | 5% | -38.5 | 2.9% | 2.1%
CS(=O)(=O)Nc1ccc2ccccc2c1 | -33.8 | 18.8% | -22.5% | 5.1 | -3.05% | -3.7%
Cc1ccc(C)c(NC(=O)Oc2ccc(C(=O)OCc3ccccc3)cc2)c1 | 66.8 | 90.8% (active) | 74.9% (active) | 40.5 | 96.5% (active) | 89.5% (active)
CCCCn1c(=S)sc2ccccc21 | 15.2 | 4.45% | 20.8% | -50.5 | 21.7% | 22.4%
Nc1nc2c(c(=O)[nH]1)C(c1ccc(Cl)cc1)C=C(c1ccccc1)N2 (stereo unspecified) | 5.6 | 14.8% | 3.8% | -1.85 | -4.75% | -33.5%
CCCCCCCCCCCCCCC(=O)Cl | 9 | 7.25% | 5.8% | 8.2 | -9.95% | 8.85%
COC(=O)c1cc(NC(=O)Nc2ccc(Cl)cc2[N+](=O)[O-])cc(C(=O)OC)c1 | -21.4 | -13.3% | -14.1% | -68.2 | -2.35% | -11.1%
C[N+](C)(C)c1cc2c(nn1)Nc1ccccc1S2 | 17.4 | 3.8% | -2.75% | 14.7 | -17.8% | 8.35%
O=C(Nc1ccc(O)cc1)c1ccccc1O | 31.6 | -20.4% | 14.3% | -5.95 | 15.4% | 1.25%
COC(=O)Cc1c(C(C)=O)[nH]c2ccccc12 | 19.5 | 9.2% | 4.35% | 20.6 | 4.25% | 13.1%
C(=N/OCc1ccccc1)/c1ccncc1 | 45 | 27.6% | 45.7% | 30.2 | 47.4% | 46.9%
O=C(NNC(=S)Nc1cccc(Cl)c1)c1ccncc1 | 21.8 | 6.5% | 26.6% | 9.45 | 19.9% | -9.55%
COc1ccc(C=Nc2ccc([N+](=O)[O-])cc2O)cc1 | 12.9 | 2.7% | 12.1% | -10.9 | 19.6% | 1.6%
O=C1OC2C(O)C(N(O)c3ccccc3)OC2[C@@H]1O (stereo partly specified) | 1.85 | 17.5% | 21.9% | 9.2 | 21.8% | 15.1%
CCN(CC)CCCC(C)=O | 9.25 | 21.6% | 28.2% | 18.6 | 13% | 3.4%
CCCCCCCCCCc1c2nc(c(CCCCCCCCCC)c3ccc([nH]3)c(CCCCCCCCCC)c3ccc([nH]3)c(CCCCCCCCCC)c3nc1C=C3)C=C2 | -18.1 | -11.9% | -5.95% | 23.4 | 6% | -63.7%
C/C(=N\NC(=S)N1CCN(c2ccccn2)CC1)c1cccc2cccnc12 | 13.4 | -21.1% | -18.9% | 2.4 | 1.4% | -0.25%
CCCCNC(=O)C1C(=O)N(CCCC)C(=O)/C1=N\N (stereo unspecified) | -1.45 | 26.4% | 8.5% | 56.3 | 0.35% | 12.8%
